High-throughput results (PubChem)
A selection: hits, their analogues and other compounds. The true share with any hit is near 5.4%.
Sm TGR inh = inhibitors of Schistosoma mansoni thioredoxin glutathione reductase. purified TGR, DTNB reduction, TNB absorbance 405 nm. Q962Y6. Potency, µM (top dose mostly 114 µM), without a hit: top-dose activity change, negative = inhibition, actives largely listed as inhibitors. AID 485364. hit rate 3% among 360,000; active = well fitted inhibition curve with a large enough effect; inconclusive = small, poorly fitted or top-dose-only effect; inactive = no such curve, though single readings can be large or run the other way; also: nearly all actives have a fitted effect of over 60% in size
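First, TGR (20 nM dispensed) and NADPH were mixed with compound. Second, a 15 min room-temperature incubation followed. Third, further NADPH and then DTNB were added to start the reaction. Finally, TNB absorbance was monitored kinetically.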
MARV entry inh = Marburg virus entry inhibition; Marburg virus pseudotyped entry inhibition, cell reporter; Potency, µM (series often up to 37.8 µM), for the others: top-dose activity change, negative = inhibition, hits mostly inhibitors; hit rate 1.8% among 300,000; calls by dose curve; tested in HEK293 cells
Vaccinia Venus = vaccinia inhibition (Venus reporter) | Vaccinia virus Venus reporter expression, fluorescence | Potency, µM (series often up to 36.5 µM), for inactives: top-dose activity change, negative = inhibition, usual class: inhibitors | hit rate 0.46% among 330,000 | AID 720580; calls by dose curve; tested in A549 cells; also: nearly all actives have a fitted effect of over 30% in size
Vaccinia mCherry = inhibitors of vaccinia virus infection (mCherry reporter signal); Vaccinia virus mCherry reporter infection, fluorescence; Potency, µM (series often up to 36.5 µM), inactives show top-dose activity change, negative = inhibition, actives largely listed as inhibitors; hit rate 0.63% among 310,000; calls by dose curve; tested in A549 cells; also: nearly all actives have a fitted effect of over 35% in size
FMDV antiviral = blocks foot and mouth disease virus; FMDV antiviral cell-based qHTS; Potency, µM (series often up to 57.9 µM), for the others: at the top dose activity change, negative = inhibition, usual class: inhibitors; hit rate 1.2% among 410,000; calls by dose curve; tested in HEK293T cells; also: read-out not given here; nearly all actives have a fitted effect of over 45% in size
LASV entry inh = Lassa virus entry inhibition | Potency, µM (highest dose often 37.9 µM), inactives show at the highest dose activity change, negative = inhibition, actives largely listed as inhibitors | Lassa virus pseudotype entry inhibition, cell reporter | hit rate 1.2% among 300,000; calls by dose curve; tested in HEK293 cells; also: nearly all actives have a fitted effect of over 50% in size
The depositor's hits bear a star; i = inactive; ? = inconclusive; / = no result shown; [ ] = remark or other dose. % is scaled to controls: 0 for no effect and ±100 for the full control effect; potency is read from the fitted curve at half-maximal effect.

SMILES | Sm TGR inh | MARV entry inh | Vaccinia Venus | Vaccinia mCherry | FMDV antiviral | LASV entry inh
Cc1oc2ccc(O)cc2c1C(=O)c1ccc([N+](=O)[O-])cc1 | 1% | -10% | ? | ? | 35µM* | -11%
CCCCCC1C(=O)O[C@H](C)[C@@H](NC(=O)c2cccc(NC=O)c2O)C(=O)OC(C)C1OC(=O)CC(C)C (some centres not stated) | / | / | -42% | -36% | 40µM* | /
CCOc1ccccc1CNC(=O)c1cc2c(=O)n(Cc3ccccc3)ccc2nc1C | -9% | / | -17% | -14% | ? | ?
N#C/C(=C/c1ccc(O)c([N+](=O)[O-])c1)C(=O)Nc1ccccc1 | 6% | 2.5µM* | -26% | -11% | ? | -7%[46.1 µM]
O=C1CC(N2CCC(Cc3ccccc3)CC2)C(=O)N1CCc1ccccc1 (configuration not stated) | 11µM* | -8% | -19% | -29% | / | ?
Cc1ccc(/C=c2/sc3n(c2=O)CCCN=3)o1 | 11µM* | ? | / | / | 0% | 18%
O=C(CSc1oc(-c2ccco2)nc1S(=O)(=O)c1ccc(Cl)cc1)c1ccc(Cl)cc1 | -21% | -26%[46.1 µM] | -5% | -9% | -1% | 3%[46.1 µM]
CC(/C=N/n1c(-c2cccnc2)n[nH]c1=S)=C\c1ccco1 | 40µM* | 4% | -18% | -20% | -10% | -5%
COc1ccc(CC(=O)NCc2nc3cccnc3n2Cc2ccc(C)cc2)cc1OC | 1% | / | -6% | -12% | -9% | 0%[46.1 µM]
COc1cc(C2c3c(-c4cc(C)cc(C)c4O)n[nH]c3C(=O)N2CCCO)cc(OC)c1OC (configuration not stated) | 12% | 3% | / | / | -17% | 8.2µM*
CC(=O)c1ccc(OCCCC(=O)Nc2ccc(Cl)c(S(=O)(=O)N3CCOCC3)c2)cc1 | / | / | / | / | 16µM* | /
Cc1ccc(NC(=O)c2ccc3nccnc3c2)c(C)c1 | 56µM* | ? | -7% | i | 21% | 2%[46.1 µM]
Cc1ccc(-c2noc(-c3nnn(CC(=O)Nc4cc(C)cc(C)c4)c3N)n2)cc1 | -10% | / | -4% | 1% | -8% | 5%[46.1 µM]
O=C(NCC1OCCc2ccccc21)c1ccc(NC(=O)c2ccccc2Cl)cc1 (configuration not stated) | -3% | 7.9µM* | -18% | -13% | 14µM* | ?
COc1ccccc1Nc1sc(C(=O)c2ccc3c(c2)OCO3)c(N)c1S(=O)(=O)c1ccccc1 | 2% | / | -7% | -20% | -12% | 4%[46.1 µM]
O=C(CCN1CCOCC1)c1ccc2c(c1)OCCO2 | 1.6µM* | 4% | -28% | / | -3% | -15%
COc1ccc(Nc2c3c(nc4ccc(NC(=O)c5cc(Cl)ccc5OC)cc24)CCCC3)cc1OC | 16% | ? | ? | ? | 32µM* | ?
CCOc1ccc(NC(=O)c2cccc3c(=O)c4c([nH]c23)CCCC4)cc1 | -1% | 27%[46.1 µM] | -16% | -10% | -13% | 29%[46.1 µM]
CCCCc1ccc(-n2nc3ccc(NC(=O)c4cc5ccccc5o4)cc3n2)cc1 | 4% | / | -7% | -22% | 25µM* | 1%[46.1 µM]
Cc1cc(C)c(S(=O)(=O)N2CCC(N3CCN(Cc4ccc(F)cc4)C(=O)C3=O)CC2)c(C)c1 | 4% | / | -4% | -11% | -1% | -4%[46.1 µM]
C=CC[C@@H]1C=C(C(=O)OC)N(C(=O)C(F)(F)F)[C@@H](c2ccccc2Br)[C@@H]1C | / | 9%[14.2 µM] | / | / | / | /
O=C(/C=C/c1ccc(OC(F)F)cc1)Nc1cccc(S(=O)(=O)NC2=NCCCCC2)c1 | 0% | ? | ? | ? | ? | 10µM*
COc1ccccc1N1C(=O)CC(Nc2ccc(N3CCOCC3)cc2)C1=O (configuration not stated) | 20µM* | -7%[46.1 µM] | -1% | -8% | -19% | 13%
Cc1nn(-c2ccccc2)c2c1N(CC(=O)N1CCN(c3ccc(Cl)cc3)CC1)C(=O)CS2 | -3% | / | -9% | -1% | -11% | 15%[46.1 µM]
CCNc1ccc(Br)cc(C(=O)/C=C/c2ccc3c(c2)OCO3)c1=O | ? | -2% | -7% | / | ? | -26%
SMILES | Sm TGR inh | MARV entry inh | Vaccinia Venus | Vaccinia mCherry | FMDV antiviral | LASV entry inh
COc1ccc(CN2CCC(N(CCc3ccccc3)Cc3ccccc3)CC2)c(OC)c1 | 1% | ? | -23% | -17% | 18µM* | /
CC(C)CCNC(=S)Nc1ccccn1 | 45µM* | 29% | -3% | -15% | 4% | 13%
COc1cc2oc3ccccc3c2cc1N(CC(=O)N1CCCCC1)S(=O)(=O)c1ccc(C)cc1 | -4% | 14µM* | -21% | / | 49% | ?
CCN(CC)c1ccc(/C=N/NC(=O)c2ccccn2)cc1 | 6% | ? | -25% | -17% | -10% | 11µM*
CCOc1cc(/C=C2\C(=O)ON=C2c2ccccc2)ccc1OC | -3% | / | / | / | 35µM* | /
CS(=O)(=O)Nc1cccc(-c2nc(Nc3ccncc3)c3ccccc3n2)c1 | / | / | / | / | -16% | /
Cc1nc(SCC(=O)Nc2ccc(S(=O)(=O)N3CCOCC3)cc2)c2c(C)c(C)sc2n1 | / | ? | ? | -13% | -21% | 1.1µM*
CCOc1nc(NCCc2ccc(OC)c(OC)c2)nc(N2CCN(c3ccc(OC)cc3)CC2)n1 | -26% | 8% | / | / | -11% | ?
Cc1ccc(CNC(=O)c2ccc3nc4[nH]c5ccccc5c4nc3c2)cc1 | -1% | -15% | / | / | / | -6%
CCc1ccccc1NC(=O)c1cnc2sc(N3CCCC3)nn2c1=O | -7% | / | -10% | -11% | 0% | 30%[46.1 µM]
Cc1cccc(C(=O)Nc2sc3c(c2C(=O)Nc2ccccc2)CCC3)c1 | -2% | / | -29% | -21% | -11% | ?
CCOC(=O)c1c(NC(=O)CSc2ncnc3ccccc23)sc(C(C)=O)c1C | -8% | -9%[46.1 µM] | 5% | -12% | 25µM* | 3%
O=C(N/N=C/c1cccnc1)c1cc(O)c(O)c(O)c1 | -32% | 3.2µM* | 0% | -14% | 12% | ?
COc1cc(C2OC(=O)c3c2ccc(OC)c3OC)ccc1O (configuration not stated) | 28µM* | / | / | / | / | /
O=C(NNC(=S)Nc1ccc(Cl)cc1)c1ccccc1OC(F)F | -1% | ? | ? | 13µM* | -15% | ?
CCSc1nnc2c(n1)OC=Nc1ccc(Br)cc1-2 | 0% | 8% | -19% | / | -6% | 2%
Cc1nc2ccccc2nc1CN1CCOc2ccc(C(C)(O)COc3ccccc3)cc2C1 (configuration not stated) | / | / | -18% | -23% | 3% | /
